Only some compounds are listed: those with a hit (about 12% of all), similar ones and a draw of the others.
Insulin prom inh: TRM-6 insulin promoter activity inhibition; inhibition, % at 2 µM; AID 1273; TRM-6 cells (human fetal islet line), insulin promoter-eGFP reporter, imaging; reporter expression induced with tamoxifen; 130,000 tested, 0.9% active;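 active means inhibition above the mean plus 3 SD, with well images judged a real hit on visual review, cut at about 60% in these data, passing the limit was not always enough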
WT yeast gro inh: growth inhibition of WT yeast, mitochondrial fusion screen. AID 1362. inhibition, % at 10 µM. 190,000 tested, 2.1% active. mitochondrial fusion phenotypic screen, WT strain; in the data active means inhibition above about 58%; tested in S. cerevisiae
Ins promoter up: MIN6 insulin promoter up-regulation; MIN6 insulin promoter-GFP reporter, high-content imaging; stronger effect = higher value; z-score at 5 µM; 190,000 tested, 0.3% active; AID 1625;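 active means z-score above 3 at 5 µM with at least 500 cells counted in the well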
L major viab: reduces viability of Leishmania major promastigotes | resazurin fluorescence viability | inhibition, % at 10 µM | 200,000 tested, 9% active; in the data active means inhibition above about 50%;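 further: promastigotes grown with compound for 44 hours at 28 °C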
ROMK primary: modulates human ROMK potassium channel activity. Tet-inducible ROMK, thallium flux fluorescence; actives lie on both sides. B-score at 10 µM. 130,000 tested, 2% active;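 active means signal ratio slope over the read window, or its plate-corrected B-score, at least 3 SD from the plate mean, either direction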;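 further: B-score of the F/F0 ratio slope over 7 to 12 s after thallium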
Target sequence (P48048 whole entry, looked up): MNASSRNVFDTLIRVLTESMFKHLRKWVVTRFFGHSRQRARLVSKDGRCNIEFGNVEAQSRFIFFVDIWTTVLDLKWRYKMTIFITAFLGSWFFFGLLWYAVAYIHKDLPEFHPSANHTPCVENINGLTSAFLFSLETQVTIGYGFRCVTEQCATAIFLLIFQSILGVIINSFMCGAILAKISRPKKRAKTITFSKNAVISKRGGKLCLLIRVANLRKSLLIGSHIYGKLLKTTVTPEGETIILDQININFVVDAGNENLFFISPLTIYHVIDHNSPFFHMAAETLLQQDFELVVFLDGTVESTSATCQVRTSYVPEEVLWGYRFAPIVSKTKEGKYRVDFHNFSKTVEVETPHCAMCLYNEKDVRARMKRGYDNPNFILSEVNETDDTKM
KCC2 mod: modulators of human KCC2 chloride dependent transport; B-score of Tl+ flux slope (higher = more flux/activation; lower = inhibition) at 10 µM; Q9H2X9; KCC2 cells, thallium flux FluoZin-2 fluorescence; 190,000 tested, 2.2% active;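 active means thallium flux slope and its plate-corrected score both differing from the plate sample mean at a set confidence after two filtering rounds, in either direction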;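 further: slope of fluorescence scaled to starting intensity during 10 to 20 s after thallium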
* marks the source's active call; other numbers are inactive results; / = no result given.

SMILES	Insulin prom inh	WT yeast gro inh	Ins promoter up	L major viab	ROMK primary	KCC2 mod
Cc1c(C(=O)O)cccc1-n1c(C)cc(/C=N/Nc2ccc([N+](=O)[O-])cn2)c1C	/	/	-0.37	/	/	-1
COc1cnc(-c2ccccn2)nc1Oc1ccc(Cl)cc1	/	38	/	71*	/	0.75
Cc1ccccc1C(=O)c1cccn1CC(=O)NCCN1CCN(c2cccc(C)c2C)CC1	-53	80*	-1.2	100*	-0.7	0.98
COc1ccccc1NC(=O)C1=C(C)Nc2nc(-c3ccc(N(C)C)cc3)nn2C1c1ccncc1 (stereo not drawn)	60	20	-0.75	21	/	-0.18
Cc1ccc2nc(NC(=O)Cn3nc(C)c([N+](=O)[O-])c3C)sc2c1	37	4	-0.01	69*	/	-0.0016
COc1c(Cl)cc(Cl)cc1C(=O)Nc1ccc(NC(C)=O)cc1	33	1	/	60*	0.21	-0.38
O=C1CSC(c2cn(-c3ccccc3)nc2-c2cc3ccccc3o2)N1Cc1ccccc1 (stereo not drawn)	-21	31	-1.3	79*	0.21	1.4
CCOc1cccc(CNCc2cccnc2)c1OCc1ccccc1	-80	6	-1.9	15	-1.8	-0.16
Cc1cc(N2CCN(C)CC2)ccc1NC(=O)c1cccc(S(=O)(=O)N2CCc3ccccc3C2)c1	-36	18	-1.2	98*	/	0.46
COC(=O)c1cn(NC(=O)Cn2nc([N+](=O)[O-])c(Cl)c2C)c(=O)c2ccccc12	/	-4	-0.32	-3	-0.98	0.94
O=C(CN1CCC(O)(c2ccc3c(c2)OCO3)CC1)OC1CCCCC1	-27	20	-0.24	97*	/	/
Clc1ccc(OCCOCCN2CCCCC2)c(Br)c1	-51	44	0.06	100*	-2.2	1.8
CCN=C1S/C(=C\c2ccc(OCC)c(OC)c2)C(=O)N1CC	-42	-4	-1	2	/	-0.02
COc1ccccc1N1CCN(S(=O)(=O)c2ccc3nc(-c4ccccc4)[nH]c3c2)CC1	7	21	-0.14	57*	0.39	-0.77
FC(F)(F)c1cc(C(F)(F)F)c2ccc(N3CCN(c4ccc(Cl)cc4)CC3)nc2n1	18	12	-0.22	9	/	-0.31
CC1(C)Cc2nc3sc4c(=O)n(CC(=O)NCc5ccco5)cnc4c3cc2CO1	/	-5	0.77	-4	/	0.19
O=C(CCCn1cnc([N+](=O)[O-])n1)Nc1ccc(Cl)c(Cl)c1	/	-9	-0.07	97*	/	/
COc1ccc(S(=O)(=O)N2CCC(C(=O)N3CCc4ccccc4C3)CC2)cc1	/	7	/	0	/	-4*
c1ccc(C2=Nn3c(nnc3-c3cc(-c4ccccc4)n[nH]3)SC2)cc1	-17	-1	0.35	63*	/	0.14
Cc1cc(Cl)c(OCCOCCN2CCC(C)CC2)c(Br)c1	-35	13	-1.8	99*	-1.7	-0.5
COC(=O)C1CCCN1C(=O)COc1ccc(Br)cc1Cl (stereo not drawn)	-438	1	0.21	-9	-0.66	-0.17
O=C(c1ccco1)N1CCN(Cc2ccc(Cl)cc2)CC1	-47	-5	/	-8	/	0.008
CC1CCCC/C1=N\NC(=S)Nc1cccnc1 (stereo not drawn)	-19	-4	-0.7	-3	0.22	1.8
CCOc1ccccc1N(C(=O)c1ccco1)C(C(=O)NC1CCCC1)c1cccnc1 (stereo not drawn)	-9	3	-0.6	-1	/	-0.052
COC(=O)C1=C(CN2CCCc3ccccc32)NC(=O)NC1c1ccc(F)cc1 (stereo not drawn)	-30	-7	-0.99	11	-0.15	-0.19
SMILES	Insulin prom inh	WT yeast gro inh	Ins promoter up	L major viab	ROMK primary	KCC2 mod
Cc1cc(C(=O)NCCCN(C)C)c2ccccc2n1	78*	5	-0.23	1	0.16	0.57
Cc1ccc(N2CCN(S(=O)(=O)N3CCCCC3)CC2)cc1Cl	70*	-5	0.38	76*	0.16	-0.013
S=C1NC2(CCS1)Oc1ccccc1C1CC(c3ccccc3)=NN12 (stereo not drawn)	/	/	-0.62	/	-0.36	1.9
Cc1cc(CN2CCCC(CO)(Cc3cccc(Cl)c3)C2)n[nH]1 (stereo not drawn)	/	17	-0.88	29	0.066	-0.65
Cc1c(Cl)cccc1NC(=O)CNc1cccc(S(=O)(=O)N(C)C)c1	-35	-19	-0.48	72*	-0.7	0.1
CC1CN(Cc2ccc(Cl)cc2Cl)CC(C)O1 (stereo not drawn)	42	-4	0.26	-6	-0.065	1
CN(C)C(=O)c1c2c(nc3ccccc13)CCCC2	/	-13	-0.19	-7	/	/
Cc1ccc(S(=O)(=O)Cc2ccc(C(=O)N3CCN(c4ccc(F)cc4)CC3)o2)cc1	/	26	0.14	9	/	-0.81
Cc1ccccc1NC(=S)N(CCN1CCCCCC1)Cc1cccs1	/	19	-0.92	15	0.0017	0.23
CC(C)(C)NC(=O)CSc1nc2ccc(Nc3nc(N4CCOCC4)nc(N4CCOCC4)n3)cc2s1	/	49	-1	77*	-0.034	-1.6
C=CCn1c(SCc2nc3sc4c(c3c(=O)[nH]2)CCCC4)nc2ccccc2c1=O	-5	23	-0.47	84*	-1.7	0.16
CCc1nc(Nc2ccncc2)c2oc3ccccc3c2n1	3	9	-1.9	100*	/	2.6
CCN(CC)S(=O)(=O)c1cc(NC(=O)CCNC(=O)c2ccccc2Cl)ccc1C	-23	-9	0.12	9	0.76	-0.13
Cc1c(NC(=O)COC(=O)c2cc3c4ccccc4n(C)c3s2)c(=O)n(-c2ccccc2)n1C	33	51	1.1	96*	-0.81	/
COc1ccc(-c2cc(=O)oc3cc(OCC(C)=O)ccc23)cc1	26	-13	-0.96	64*	-0.033	0.075
Cn1c2ccccc2c2cc(C(=O)NNS(=O)(=O)c3ccc(F)cc3)sc21	12	-2	-0.76	7	/	/
O=C(NC(=S)NCCCN1CCOCC1)c1ccc([N+](=O)[O-])cc1	/	0	/	53*	-0.29	1.5
C/C(=N\NC(=O)c1ccc(CN2CCOCC2)cc1)c1cccc([N+](=O)[O-])c1	-4	-2	-0.27	8	-0.05	-1.4
CCCCNC(=O)c1ccccc1NC(=O)CN(c1ccccc1)S(=O)(=O)N(C)C	-21	8	0.1	65*	-0.08	0.14
CN(C)/C=N/NC(=O)c1ccccc1	/	-6	0.86	-13	0.44	-0.11
OC(CN1CCN(Cc2ccc3c(c2)OCO3)CC1)c1c[nH]c2ccccc12 (stereo not drawn)	47	-5	-0.86	91*	/	1.4
COc1cc([C@H]2c3[nH]c4ccccc4c3C[C@H]3C(=O)N4[C@@H](c5cc(OC)c(OC)c(OC)c5)c5[nH]c6ccccc6c5C[C@H]4C(=O)N23)cc(OC)c1OC	45	4	-0.94	-4	0.66	1.1
O=C(/C=C/c1ccc(Cl)cc1Cl)c1nc2ccccc2[nH]1	/	6	0.7	99*	/	0.18
Cc1nnsc1NC(=O)OCCCl	-8	-36	-0.41	-8	/	-0.012
N#CC1=C(S)N=C(N)C(c2nc(-c3ccccc3)cs2)C12CCCC2 (stereo not drawn)	-11	1	0.46	-6	-0.93	-2.4
SMILES	Insulin prom inh	WT yeast gro inh	Ins promoter up	L major viab	ROMK primary	KCC2 mod
CCc1ccc(-c2nc(CN3CCCC(C(=O)O)C3)c(C)o2)cc1 (stereo not drawn)	/	4	-0.11	-4	/	0.055
COCCNc1nnc(SCC(=O)N2CCN(S(=O)(=O)c3ccccc3)CC2)s1	/	-1	0.2	-5	/	-0.61
CC(C)N(C)CCOC(=O)c1ccc2c(c1)OCCO2	-23	-11	/	-2	/	0.12
CC(C)(C)NC(=S)NC(=O)C12CC3CCC(CC(C3)C1)C2	/	70*	-1.2	7	/	0.3
O=C(CSc1nnc(-c2ccc(C(F)(F)F)cn2)s1)c1ccccc1	/	/	-0.84	/	/	0.16
O=C1NC2(CCCCCC2)N=C1c1ccc(Br)cc1	/	3	-0.18	7	-0.32	0.26
